Results: PubChem BioAssay AID2240 (Broad Institute, 2010)
The campaign covered roughly 37,000 compounds. About 100 (0.27%) were called active. No stated cut-off is given here; in the data, active means inhibition above about 85%; inconclusive means no clear call, values can overlap the other calls; inactive means below about 68%. The full list was thinned out, with actives kept by preference.

Experiment: blocks MITF activity, primary screen, MITF inhibitor project, cell-based, luminescence (AID 2240);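 further: human melanocyte line stably carrying TRPM1 promoter luciferase reporter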
Details: TRPM1 promoter luciferase, 24 h, active compounds read high, concentration not given here
With `CC1=C(C(=O)OCc2ccccc2)OC(N)=C(C#N)C1c1ccc(F)cc1` (configuration not stated) the inhibition was -8.27% (inactive). For `CCc1ccccc1NC(=O)Cn1cnc2scc(-c3ccc(OC)cc3)c2c1=O`, the inhibition was 27.3% (inactive). In the case of `C[C@H]1CN([C@@H](C)CO)C(=O)Cc2cc(NS(=O)(=O)c3cccs3)ccc2O[C@@H]1CN(C)S(=O)(=O)c1cn(C)cn1`, the inhibition is reported as -7.83% (inactive). For `O=C(Oc1ccc(Br)cc1)c1ccco1`, the inhibition was 16.8% (inactive). In the case of `O=C(CSc1nnc2n1CCCN2)c1ccccc1`, the inhibition is reported as -27.2% (inactive). For `CN(CC(=O)Nc1ccc(Br)cc1)S(=O)(=O)c1ccc2ccccc2c1`, the inhibition was 11% (inactive). In the case of `COc1ccc(CN(C)C[C@@H]2Oc3ccc(NC(=O)Nc4ccc(OC)cc4)cc3C(=O)N([C@H](C)CO)C[C@H]2C)cc1`, the inhibition is reported as -5.96% (inactive). In the case of `C[C@@H]1CN([C@H](C)CO)C(=O)c2cc(NC(=O)CCCCCC(=O)Nc3ccccc3N)ccc2O[C@H]1CN(C)C(=O)Nc1ccc(C(F)(F)F)cc1`, the inhibition is reported as 1.03% (inactive). For `O=C(O)CCCC=C(c1ccccc1)c1ccccc1`, the inhibition was 12.2% (inactive). With `CC(C)NC(=O)Nc1ccc2c(c1)C(=O)N([C@H](C)CO)C[C@H](C)[C@@H](CN(C)CC1CCCCC1)OCCCC[C@@H](C)O2` the inhibition was 0.663% (inactive). In the case of `CCc1ccc2c(c1)c1nc3ccccc3nc1n2CC(=O)OC`, the inhibition is reported as -10.5% (inactive). For `Cc1cc([N+](=O)[O-])nn1CC(=O)NC(C)C`, the inhibition was 8.94% (inactive). In the case of `Cc1scc(C(=O)NCCc2ccc(S(N)(=O)=O)cc2)c1-c1ccccc1`, the inhibition is reported as 5.94% (inactive). For `C[C@@H]1CCCCO[C@@H](CN(C)C)[C@@H](C)CN([C@H](C)CO)C(=O)c2cc(N(C)C)ccc2O1`, the inhibition was 5.75% (inactive). With `COc1ccc(CN(C)C[C@H]2Oc3ccc(NC(=O)CCN4CCOCC4)cc3C(=O)N([C@@H](C)CO)C[C@H]2C)cc1` the inhibition was 9.34% (inactive). In the case of `C[C@@H]1CN([C@@H](C)CO)C(=O)c2cc(NC(=O)Nc3ccc(C(F)(F)F)cc3)ccc2O[C@@H]1CN(C)Cc1ccncc1`, the inhibition is reported as 0.516% (inactive). For `Cc1noc(C)c1NC(=O)Nc1ccc2c(c1)C(=O)N([C@H](C)CO)C[C@H](C)[C@@H](CN(C)C(=O)Nc1ccc(C(F)(F)F)cc1)O2`, the inhibition was -13.6% (inactive). With `C[C@@H]1CN([C@H](C)CO)C(=O)c2cc(NS(=O)(=O)c3cn(C)cn3)ccc2O[C@H]1CN(C)S(=O)(=O)c1ccc(Cl)cc1` the inhibition was -0.174% (inactive). For `C[C@H]1CN([C@@H](C)CO)C(=O)c2cc(NS(C)(=O)=O)ccc2O[C@@H]1CN(C)S(=O)(=O)c1ccc(Cl)cc1`, the inhibition was -7.11% (inactive). In the case of `C[C@H](CO)N1C[C@H](C)[C@@H](CN(C)Cc2ccc(C(F)(F)F)cc2)Oc2ccc(NC(=O)CCN3CCOCC3)cc2C1=O`, the inhibition is reported as -9.07% (inactive). With `CCCN(C)C[C@H]1OCCCC[C@@H](C)Oc2ccc(N(C)C)cc2C(=O)N([C@H](C)CO)C[C@@H]1C` the inhibition was 43.3% (inactive). With `C[C@H](CO)N1C[C@H](C)[C@H](CN(C)CC2CCCCC2)Oc2ccc(NC(=O)C3CCCCC3)cc2C1=O` the inhibition was -9.78% (inactive). With `O=C(CSc1nnc(-c2ccccc2)n1-c1ccccc1)c1cccc([N+](=O)[O-])c1` the inhibition was 5.69% (inactive). In the case of `COc1ccc(C)cc1S(=O)(=O)N1CCCC(C(=O)Nc2ccccc2C(F)(F)F)C1` (configuration not stated), the inhibition is reported as 4.41% (inactive). In the case of `CC(C)(O)C(O)COc1c2occc2cc2ccc(=O)oc12` (configuration not stated), the inhibition is reported as -25% (inactive). In the case of `C[C@@H]1CCCCO[C@@H](CN(C)Cc2ccncc2)[C@@H](C)CN([C@H](C)CO)C(=O)c2cc(NS(=O)(=O)c3cccs3)ccc2O1`, the inhibition is reported as -6.77% (inactive). In the case of `Nc1cc(N)nc(SCC(=O)c2ccc(Br)cc2)n1`, the inhibition is reported as -22.1% (inactive). With `COC(=O)c1scc(S(=O)(=O)C(C)(C)C)c1-n1cccc1` the inhibition was 3.33% (inactive). In the case of `C[C@@H]1CCCCO[C@H](CN(C)C(=O)C2CCCCC2)[C@@H](C)CN([C@H](C)CO)C(=O)c2cc(NC(=O)C3CCCCC3)ccc2O1`, the inhibition is reported as -0.585% (inactive). For `C[C@@H]1CN([C@@H](C)CO)C(=O)Cc2cc(NC(=O)Cc3ccccc3)ccc2O[C@@H]1CN(C)Cc1ccc(Oc2ccccc2)cc1`, the inhibition was 41.7% (inactive). With `COC(=O)c1c(-c2cccnc2)csc1NC(=O)c1cc(-c2ccc(C)o2)nc2ccccc12` the inhibition was -34.4% (inactive). In the case of `Cc1ccc(C)c(NC(=O)CSc2nc(C)nc3sc(C)c(C)c23)c1`, the inhibition is reported as 3.61% (inactive). In the case of `CS(=O)(=O)N(CC(=O)Nc1ccc(Br)cc1)c1cc(Cl)c(Cl)cc1Cl`, the inhibition is reported as -6.97% (inactive). For `O=C(O)c1cccc(S(=O)(=O)Nc2ccc(O)cc2Sc2nc3ccccc3s2)c1`, the inhibition was 7.04% (inactive). In the case of `Cc1ccc(S(=O)(=O)Nc2cccc3c2O[C@H](CN(C)S(=O)(=O)c2cn(C)cn2)[C@H](C)CN([C@H](C)CO)C3=O)cc1`, the inhibition is reported as 0.736% (inactive). With `COc1cc(CO)cc(Cl)c1OCc1cccc([N+](=O)[O-])c1` the inhibition was -30.9% (inactive). With `O=C(CCn1nc(-c2ccc(Cl)cc2)c2ccccc2c1=O)Nc1ccc(Br)cc1` the inhibition was -0.695% (inactive). For `CCCC1CCC(c2ccc(OC(=O)c3ccco3)cc2)CC1` (configuration not stated), the inhibition was -3.57% (inactive). With `Cc1ccc(-c2nnc(Nc3ccc(C(=O)N(C)C)cc3)c3ccccc23)cc1S(N)(=O)=O` the inhibition was -20.2% (inactive). With `C[C@@H]1CN([C@H](C)CO)C(=O)c2cc(NS(=O)(=O)c3cccs3)ccc2O[C@@H]1CN(C)Cc1ccc(C(F)(F)F)cc1` the inhibition was -1.87% (inactive). With `C[C@@H]1CN([C@H](C)CO)C(=O)Cc2cc(NC(=O)NC3CCCCC3)ccc2O[C@H]1CN(C)S(=O)(=O)c1ccc(Cl)cc1` the inhibition was -10.5% (inactive). With `O=C(CSc1nc2c(c(C(F)(F)F)n1)CCCC2)N1c2ccccc2Sc2ccccc21` the inhibition was 11% (inactive). With `COc1ccc(NC(=O)Nc2ccc3c(c2)CC(=O)N([C@@H](C)CO)C[C@H](C)[C@@H](CN(C)Cc2ccc4c(c2)OCO4)O3)cc1` the inhibition was -13.4% (inactive). For `Cc1ccc(S(=O)(=O)Nc2ccc3c(c2)C(=O)N([C@H](C)CO)C[C@@H](C)[C@H](CN(C)Cc2ccccc2)O3)cc1`, the inhibition was -3.79% (inactive). For `Cc1cc(N(CC(=O)Nc2ccc(C(F)(F)F)cc2)S(C)(=O)=O)ccc1Br`, the inhibition was -4.48% (inactive). For `Cc1nc(SCC(=O)O)[nH]c(=O)c1Oc1ccccc1`, the inhibition was -13.2% (inactive). With `C[C@@H]1CN([C@@H](C)CO)C(=O)c2cc(NC(=O)Nc3ccccc3)ccc2O[C@H]1CN(C)C(=O)Nc1ccc(F)cc1` the inhibition was 3.76% (inactive). For `C[C@@H]1CN([C@H](C)CO)C(=O)Cc2cc(NC(=O)Nc3ccc4c(c3)OCO4)ccc2O[C@@H]1CN(C)C(=O)Nc1ccccc1`, the inhibition was 8.24% (inactive). For `CC(=O)c1c(C)nn(CC(O)COc2ccc3cc(Br)ccc3c2)c1C` (configuration not stated), the inhibition was 50.6% (inactive). With `O=C(NCCCn1ccnc1)c1cc2c(s1)CCCC2` the inhibition was 1.51% (inactive). With `Cc1noc(C)c1S(=O)(=O)N(C)C[C@H]1Oc2ccc(NC(=O)CCN3CCOCC3)cc2CC(=O)N([C@H](C)CO)C[C@H]1C` the inhibition was 10.6% (inactive). For `C[C@@H]1CN([C@@H](C)CO)C(=O)c2cccc(NS(=O)(=O)c3cn(C)cn3)c2O[C@H]1CN(C)Cc1ccc(Cl)c(Cl)c1`, the inhibition was -17% (inactive). With `C[C@@H]1CCCCO[C@H](CN(C)C(=O)NC2CCCCC2)[C@@H](C)CN([C@H](C)CO)C(=O)c2cc(NS(=O)(=O)c3ccc(F)cc3)ccc2O1` the inhibition was 0.476% (inactive). With `COc1ccc(CN(C)C[C@@H]2Oc3ccc(NS(=O)(=O)c4cn(C)cn4)cc3C(=O)N([C@@H](C)CO)C[C@H]2C)cc1` the inhibition was -13% (inactive). In the case of `Cc1nn(CC(=O)NCc2ccccn2)c(C)c1[N+](=O)[O-]`, the inhibition is reported as -12.3% (inactive). With `C[C@@H]1CN([C@H](C)CO)C(=O)c2cccc(NC(=O)Nc3ccc4c(c3)OCO4)c2O[C@H]1CN(C)C(=O)Nc1ccc(F)cc1` the inhibition was 7.91% (inactive). In the case of `Cc1noc(C)c1NC(=O)Nc1cccc2c1O[C@@H](CN(C)Cc1ccc(C(F)(F)F)cc1)[C@@H](C)CN([C@@H](C)CO)C2=O`, the inhibition is reported as 1.59% (inactive). In the case of `C[C@@H]1CCCCO[C@H](CN(C)Cc2ccc(Cl)c(Cl)c2)[C@@H](C)CN([C@H](C)CO)C(=O)c2cc(NS(=O)(=O)c3cn(C)cn3)ccc2O1`, the inhibition is reported as -5.53% (inactive). In the case of `O=C(CN1CCOCC1)Nc1sc2c(c1C(=O)Nc1ccc(Br)cc1)CCC2`, the inhibition is reported as 53% (inactive). With `O=C(CSc1nnc2c(n1)[nH]c1ccccc12)Nc1cccc(C(F)(F)F)c1` the inhibition was 63.8% (inactive). For `C[C@H](CO)N1C[C@H](C)[C@H](CN(C)S(=O)(=O)c2cn(C)cn2)Oc2c(NC(=O)c3ccc(-c4nccs4)cc3)cccc2C1=O`, the inhibition was -4.22% (inactive). In the case of `C[C@@H]1CCCCO[C@@H](CN(C)C(=O)Nc2cccc3ccccc23)[C@@H](C)CN([C@H](C)CO)C(=O)c2cc(NS(C)(=O)=O)ccc2O1`, the inhibition is reported as -18.2% (inactive). In the case of `C/C=C(\C)C(=O)OC(/C=C/C(O)C(C)O)C1C=CC(=O)O1` (configuration not stated), the inhibition is reported as -20% (inactive). For `CC(=O)Nc1nc2ccccc2s1`, the inhibition was -10.3% (inactive). With `C[C@H](CO)N1C[C@H](C)[C@H](CN(C)C(=O)Nc2ccccc2)Oc2c(NC(=O)Nc3ccc(C(F)(F)F)cc3)cccc2C1=O` the inhibition was 21.9% (inactive). With `CCSC1=C(C#N)C(=O)NCS1` the inhibition was -7.65% (inactive). In the case of `COc1ccccc1NC(=O)CSc1ncc(-c2ccccc2)nn1`, the inhibition is reported as -3.76% (inactive).
